Test results published in the supplement of paper PMC10849652.
About 7,900 targets were measured; listed, in parts, are those with a hit and a random draw of the rest. About 0.6% of all pairs of compound and target were hits. Values without a mark were called inactive.

Experiments:
Assay in all cases: log2 fold change, soluble protein after heating vs DMSO (PISA); higher = thermal stabilisation; K562 cells, 10 uM, 30 min; active = over 0.2 and 3.5 SD of the protein, either way, in both replicates (recomputed)
[1] = compound: CN1CCN(CCOc2cc(OC3CCOCC3)c3c(Nc4c(Cl)ccc5c4OCO5)ncnc3c2)CC1 [saracatinib]
Method in brief: (§1)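 Thermal stability values are relative to control samples and come from duplicates. They are expressed as log2 fold changes. For measurement, K562 cells (2×10^6 cells/mL) received 10 μM compound for 30 min, and aliquots were heated for 3 min over 48°C-58°C, pooled, and extracted at 4°C in PBS with 0.5% NP-40. Soluble protein, the supernatant after 21,000xg for 90 min, was quantified by TMTpro 16plex LC-MS/MS with equalised channel sums.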

[2] = compound: CN1CCN(c2nc(C3=C(c4c[nH]c5ccccc45)C(=O)NC3=O)c3ccccc3n2)CC1 [sotrastaurin]
Method in brief: as §1

[3] = compound: CN1CC[C@H](c2c(O)cc(O)c3c(=O)cc(-c4ccccc4Cl)oc23)[C@H](O)C1 [alvocidib]
Method in brief: as §1

[4] = compound: CN1CCc2c(c3ccccc3n2Cc2ccc(C(=O)NO)cc2)C1 [Tubastatin A]
Method in brief: as §1

[5] = compound: CNC(=O)C1=CC=CC=C1NC2=NC(=NC=C2Cl)NC3=C(C=C(C=C3)N4CCOCC4)OC
Method in brief: as §1

[6] = compound: CNC(=O)c1ccc(Nc2ncc(C(F)(F)F)c(NCc3nccnc3N(C)S(C)(=O)=O)n2)cc1 [defactinib]
Method in brief: as §1

[7] = compound: CNCc1ccc(-c2[nH]c3cc(F)cc4c3c2CCNC4=O)cc1 [rucaparib]
Method in brief: as §1

[8] = compound: CNc1nc(-c2ccc3c(N)n[nH]c3c2)cc(N2C[C@@H](C(=O)NC3CCCCC3)CC[C@H]2C)n1
Method in brief: as §1

[9] = compound: COC(=O)N[C@@H](C)CNc1nccc(-c2cn(C(C)C)nc2-c2cc(Cl)cc(NS(C)(=O)=O)c2F)n1 [encorafenib]
Method in brief: as §1

[10] = compound: COC(=O)[C@H](CCSC)NC(=O)C1=C(C=C(C=C1)NC[C@H](CS)N)C2=CC=CC=C2
Method in brief: as §1

[11] = compound: COC1=CC=C(C=C1)CN2C=CC3=C2C=C(C=C3)C(=O)NO
Method in brief: as §1

[12] = compound: CON(C)C(=O)N1N=C(c2cc(F)ccc2F)S[C@@]1(CCCN)c1ccccc1 [filanesib]
Method in brief: as §1

[13] = compound: CO[C@H]1C[C@@H]2CC[C@@H](C)[C@@](O)(O2)C(=O)C(=O)N2CCCC[C@H]2C(=O)O[C@H]([C@H](C)C[C@@H]2CC[C@H](n3cnnn3)[C@H](OC)C2)CC(=O)[C@H](C)/C=C(\C)[C@@H](O)[C@@H](OC)C(=O)[C@H](C)C[C@H](C)/C=C/C=C/C=C/1C [zotarolimus]
Method in brief: as §1

[14] = compound: COc1cc(C(=O)O)ccc1NC(=O)[C@@H]1N[C@@H](CC(C)(C)C)[C@](C#N)(c2ccc(Cl)cc2F)[C@H]1c1cccc(Cl)c1F [idasanutlin]
Method in brief: as §1

[15] = compound: COc1cc(Nc2ncc3c(n2)-c2ccc(Cl)cc2C(c2c(F)cccc2OC)=NC3)ccc1C(=O)O [alisertib]
Method in brief: as §1

[16] = compound: COc1cc2nc(-c3cc(F)ccc3O)nc(N[C@@H]3CNC[C@H]3C(C)(C)O)c2cc1OC
Method in brief: as §1

[17] = compound: COc1cc2ncnc(Nc3ccc(F)c(Cl)c3)c2cc1OCCCN1CCOCC1 [gefitinib]
Method in brief: as §1

[18] = compound: COc1cccc2cc(-c3nc([C@H]4CC[C@H](C(=O)O)CC4)n4ncnc(N)c34)[nH]c12
Method in brief: as §1

[19] = compound: CS(=O)(=O)CCNCc1ccc(-c2ccc3ncnc(Nc4ccc(OCc5cccc(F)c5)c(Cl)c4)c3c2)o1 [lapatinib]
Method in brief: as §1

[20] = compound: CS(=O)(=O)N1CCN(Cc2cc3nc(-c4cccc5[nH]ncc45)nc(N4CCOCC4)c3s2)CC1 [pictilisib]
Method in brief: as §1

Chain of UniProt Q9BVC4 (Q9BVC4 whole entry, looked up): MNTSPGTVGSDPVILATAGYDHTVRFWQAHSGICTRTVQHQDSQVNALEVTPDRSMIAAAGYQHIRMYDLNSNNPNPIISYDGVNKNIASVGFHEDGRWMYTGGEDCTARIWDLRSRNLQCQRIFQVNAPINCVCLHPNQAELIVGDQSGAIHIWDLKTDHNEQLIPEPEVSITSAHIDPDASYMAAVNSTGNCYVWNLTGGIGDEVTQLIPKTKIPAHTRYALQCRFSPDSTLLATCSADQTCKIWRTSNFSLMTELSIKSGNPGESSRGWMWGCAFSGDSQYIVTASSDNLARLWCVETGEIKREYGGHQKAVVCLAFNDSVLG
Chain of UniProt Q96I59 (Q96I59 whole entry, looked up): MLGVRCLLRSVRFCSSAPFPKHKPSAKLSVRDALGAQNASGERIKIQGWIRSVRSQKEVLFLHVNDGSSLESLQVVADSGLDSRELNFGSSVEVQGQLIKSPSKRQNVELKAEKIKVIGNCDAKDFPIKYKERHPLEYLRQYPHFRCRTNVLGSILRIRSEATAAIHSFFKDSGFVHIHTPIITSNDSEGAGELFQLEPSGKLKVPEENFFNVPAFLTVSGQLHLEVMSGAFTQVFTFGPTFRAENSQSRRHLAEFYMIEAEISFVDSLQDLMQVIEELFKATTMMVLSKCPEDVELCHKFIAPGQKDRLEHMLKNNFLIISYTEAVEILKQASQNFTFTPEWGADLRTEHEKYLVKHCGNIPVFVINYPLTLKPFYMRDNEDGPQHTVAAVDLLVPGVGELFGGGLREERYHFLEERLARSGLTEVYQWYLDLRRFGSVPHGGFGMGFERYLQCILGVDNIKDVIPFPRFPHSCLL
Chain of UniProt Q9HBL8 (Q9HBL8 whole entry, looked up): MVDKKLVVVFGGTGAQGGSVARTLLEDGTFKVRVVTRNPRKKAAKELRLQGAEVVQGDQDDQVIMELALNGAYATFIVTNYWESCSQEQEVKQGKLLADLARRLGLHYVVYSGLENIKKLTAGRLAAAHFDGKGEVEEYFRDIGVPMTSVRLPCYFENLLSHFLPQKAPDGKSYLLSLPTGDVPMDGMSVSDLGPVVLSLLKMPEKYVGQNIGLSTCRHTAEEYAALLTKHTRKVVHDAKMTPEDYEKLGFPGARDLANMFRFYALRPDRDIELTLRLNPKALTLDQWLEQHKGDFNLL
Chain of UniProt O14950 (O14950 whole entry, looked up): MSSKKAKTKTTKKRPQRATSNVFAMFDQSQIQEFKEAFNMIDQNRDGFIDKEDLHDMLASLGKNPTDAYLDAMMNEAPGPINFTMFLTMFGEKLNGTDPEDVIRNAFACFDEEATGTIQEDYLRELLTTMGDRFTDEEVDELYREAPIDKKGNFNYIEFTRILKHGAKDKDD
Chain of UniProt Q96RE7 (Q96RE7 whole entry, looked up): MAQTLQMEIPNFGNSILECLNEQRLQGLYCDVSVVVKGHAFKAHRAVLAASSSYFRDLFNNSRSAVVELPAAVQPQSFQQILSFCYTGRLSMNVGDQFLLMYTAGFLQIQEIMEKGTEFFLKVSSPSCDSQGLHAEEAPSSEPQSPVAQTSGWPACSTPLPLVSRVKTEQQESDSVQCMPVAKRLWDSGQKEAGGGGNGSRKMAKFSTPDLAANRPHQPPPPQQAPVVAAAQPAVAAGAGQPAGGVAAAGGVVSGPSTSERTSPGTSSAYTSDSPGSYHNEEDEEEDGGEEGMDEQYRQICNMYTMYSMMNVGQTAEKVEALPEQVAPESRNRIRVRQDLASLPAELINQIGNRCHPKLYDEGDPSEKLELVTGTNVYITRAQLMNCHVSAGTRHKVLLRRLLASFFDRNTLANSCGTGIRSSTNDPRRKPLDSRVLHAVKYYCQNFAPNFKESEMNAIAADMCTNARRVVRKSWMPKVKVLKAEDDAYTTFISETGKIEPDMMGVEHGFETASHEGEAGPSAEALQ
Chain of UniProt P11586 (P11586 whole entry, looked up): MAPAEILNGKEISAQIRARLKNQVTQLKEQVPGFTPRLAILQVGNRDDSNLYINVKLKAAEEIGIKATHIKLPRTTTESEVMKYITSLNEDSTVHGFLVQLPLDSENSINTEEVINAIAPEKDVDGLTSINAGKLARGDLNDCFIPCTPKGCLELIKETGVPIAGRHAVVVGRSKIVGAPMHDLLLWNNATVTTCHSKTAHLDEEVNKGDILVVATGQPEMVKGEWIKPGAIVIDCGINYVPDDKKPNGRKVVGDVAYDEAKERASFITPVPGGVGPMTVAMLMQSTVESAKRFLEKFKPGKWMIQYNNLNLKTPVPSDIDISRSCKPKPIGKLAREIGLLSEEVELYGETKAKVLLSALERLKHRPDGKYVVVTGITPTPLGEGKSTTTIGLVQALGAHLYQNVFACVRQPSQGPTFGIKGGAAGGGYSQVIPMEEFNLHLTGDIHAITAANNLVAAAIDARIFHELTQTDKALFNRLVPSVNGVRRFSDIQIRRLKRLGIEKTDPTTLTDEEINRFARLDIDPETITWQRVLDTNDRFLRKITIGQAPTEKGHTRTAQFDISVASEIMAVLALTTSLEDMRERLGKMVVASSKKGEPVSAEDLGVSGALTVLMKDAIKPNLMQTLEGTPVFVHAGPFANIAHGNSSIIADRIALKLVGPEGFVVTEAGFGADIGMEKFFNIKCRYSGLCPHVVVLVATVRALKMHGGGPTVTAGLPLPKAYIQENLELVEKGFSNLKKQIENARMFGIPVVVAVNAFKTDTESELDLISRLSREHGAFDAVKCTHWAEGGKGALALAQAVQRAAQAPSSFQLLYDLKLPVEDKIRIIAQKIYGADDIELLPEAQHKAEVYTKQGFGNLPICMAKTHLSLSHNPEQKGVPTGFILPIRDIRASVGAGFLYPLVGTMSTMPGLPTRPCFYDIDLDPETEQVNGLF
Chain of UniProt P40261 (P40261 whole entry, looked up): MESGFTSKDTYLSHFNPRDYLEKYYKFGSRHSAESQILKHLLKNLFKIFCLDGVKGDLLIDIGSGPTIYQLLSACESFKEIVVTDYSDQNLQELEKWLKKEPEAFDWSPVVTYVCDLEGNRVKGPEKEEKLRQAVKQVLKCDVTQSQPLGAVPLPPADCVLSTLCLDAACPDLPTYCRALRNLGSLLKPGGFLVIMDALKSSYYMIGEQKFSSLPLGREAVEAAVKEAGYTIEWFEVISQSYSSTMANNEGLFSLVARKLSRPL
Chain of UniProt Q9UI09 (Q9UI09 whole entry, looked up): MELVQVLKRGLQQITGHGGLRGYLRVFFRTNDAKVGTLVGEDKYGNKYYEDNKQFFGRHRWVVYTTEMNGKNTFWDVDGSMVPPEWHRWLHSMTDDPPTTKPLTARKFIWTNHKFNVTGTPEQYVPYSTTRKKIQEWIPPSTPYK
Chain of UniProt Q13952 (Q13952 whole entry, looked up): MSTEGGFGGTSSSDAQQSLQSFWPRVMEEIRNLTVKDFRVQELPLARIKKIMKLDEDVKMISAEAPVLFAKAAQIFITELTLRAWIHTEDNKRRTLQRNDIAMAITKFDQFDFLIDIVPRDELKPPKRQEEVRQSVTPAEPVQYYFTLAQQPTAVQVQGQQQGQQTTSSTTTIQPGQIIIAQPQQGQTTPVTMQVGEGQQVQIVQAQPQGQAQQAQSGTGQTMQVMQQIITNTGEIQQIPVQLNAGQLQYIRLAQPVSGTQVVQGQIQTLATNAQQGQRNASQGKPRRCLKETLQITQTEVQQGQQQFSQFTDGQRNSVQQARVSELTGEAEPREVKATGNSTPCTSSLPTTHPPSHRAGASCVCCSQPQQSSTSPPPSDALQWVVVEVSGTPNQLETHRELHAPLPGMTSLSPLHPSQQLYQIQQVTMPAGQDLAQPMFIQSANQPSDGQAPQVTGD
Chain of UniProt Q9ULX3 (Q9ULX3 whole entry, looked up): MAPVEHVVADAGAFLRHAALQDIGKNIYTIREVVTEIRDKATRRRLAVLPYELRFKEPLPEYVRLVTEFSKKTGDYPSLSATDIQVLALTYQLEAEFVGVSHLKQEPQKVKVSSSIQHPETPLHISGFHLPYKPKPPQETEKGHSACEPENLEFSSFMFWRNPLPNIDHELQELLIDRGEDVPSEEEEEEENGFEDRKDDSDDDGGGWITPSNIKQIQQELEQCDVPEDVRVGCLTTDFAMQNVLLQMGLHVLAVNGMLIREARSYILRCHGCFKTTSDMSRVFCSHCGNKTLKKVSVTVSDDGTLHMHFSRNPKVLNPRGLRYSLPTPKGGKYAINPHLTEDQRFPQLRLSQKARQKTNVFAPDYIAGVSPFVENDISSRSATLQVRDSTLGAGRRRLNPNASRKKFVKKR
Chain of UniProt O43913 (O43913 whole entry, looked up): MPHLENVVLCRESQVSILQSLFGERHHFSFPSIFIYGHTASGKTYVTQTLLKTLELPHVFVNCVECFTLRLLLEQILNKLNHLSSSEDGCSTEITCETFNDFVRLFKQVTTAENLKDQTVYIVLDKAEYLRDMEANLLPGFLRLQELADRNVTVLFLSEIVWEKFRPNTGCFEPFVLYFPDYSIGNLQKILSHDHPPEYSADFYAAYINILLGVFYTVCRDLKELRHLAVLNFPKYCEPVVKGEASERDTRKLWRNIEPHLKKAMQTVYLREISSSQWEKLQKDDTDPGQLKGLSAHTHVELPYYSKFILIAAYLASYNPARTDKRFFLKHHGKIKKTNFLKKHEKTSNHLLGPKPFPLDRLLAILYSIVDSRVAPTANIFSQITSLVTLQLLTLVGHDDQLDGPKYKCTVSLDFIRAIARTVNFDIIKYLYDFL
Chain of UniProt O00483 (O00483 whole entry, looked up): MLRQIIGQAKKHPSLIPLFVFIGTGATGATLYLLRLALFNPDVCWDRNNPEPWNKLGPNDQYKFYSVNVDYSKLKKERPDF

Target	log2 fold change [1]	log2 fold change [2]	log2 fold change [3]	log2 fold change [4]	log2 fold change [5]	log2 fold change [6]	log2 fold change [7]	log2 fold change [8]	log2 fold change [9]	log2 fold change [10]	log2 fold change [11]	log2 fold change [12]	log2 fold change [13]	log2 fold change [14]	log2 fold change [15]	log2 fold change [16]	log2 fold change [17]	log2 fold change [18]	log2 fold change [19]	log2 fold change [20]
NDUFA12 (UniProt Q9UI09)	0.029	-0.017	-0.094	0	-0.027	-0.037	-0.061	0.031	0.05	-0.018	-0.011	-0.071	0.002	-0.213	0.019	-0.167	-0.086	0.056	-0.04	0.023
NOB1 (UniProt Q9ULX3)	-0.022	-0.092	0	0.045	-0.047	-0.009	0.141	0.103	0.007	0	0.16	0.001	0.026	0.068	-0.14	0.044	0.01	-0.13	0.045	-0.042
MRPS17 (UniProt Q9Y2R5)	-0.017	-0.138	0.002	0.072	0.105	0.096	0.185	0.096	0.016	-0.047	-0.089	0.038	0.047	-0.254	-0.043	-0.025	0.039	-0.016	0.113	0.035
NNMT (UniProt P40261)	-0.041	0.01	-0.087	-0.081	0.016	0.004	-0.078	0.021	-0.021	0.038	-0.057	-0.163	-0.001	-0.076	-0.06	0.216	0.041	0.017	-0.019	0.06
MYL12B (UniProt O14950)	0.057	-0.012	-0.14	0.019	0.007	-0.036	0.009	-0.041	-0.012	-0.018	-0.008	-0.052	0.111	-0.064	-0.06	0.022	-0.001	-0.018	0.047	-0.015
MLST8 (UniProt Q9BVC4)	-0.124	-0.003	-0.034	0.124	-0.116	-0.092	0.099	0.014	0.101	-0.106	0.1	-0.206	-0.12	-0.154	0.019	0.055	-0.041	-0.081	-0.039	–
NNT (UniProt Q13423)	0.005	0	-0.024	-0.01	0.017	-0.009	-0.053	-0.036	-0.001	-0.014	-0.008	-0.08	0.015	-0.076	-0.041	0.037	0.016	0.031	-0.031	-0.01
NACC1 (UniProt Q96RE7)	-0.055	-0.141	-0.26	0.034	-0.063	-0.312	0.01	-0.006	0.13	-0.021	0.009	-0.116	0.103	0.02	0.016	-0.198	0.021	0.024	-0.031	-0.034
MON2 isoform 5 (UniProt Q7Z3U7)	-0.089	-0.001	-0.056	-0.005	0.02	-0.011	0.01	0.044	0.026	-0.025	-0.003	-0.017	0.101	-0.147	0.046	0.091	0.039	-0.004	0.036	0.048
NDUFA4 (UniProt O00483)	0.021	0.021	0.022	-0.029	0.009	-0.03	-0.106	-0.129	-0.04	0.001	-0.022	-0.031	-0.019	0.038	-0.024	-0.044	0.024	0.019	0.048	-0.025
NFYC (UniProt Q13952)	0.011	0.012	0.054	-0.021	-0.022	-0.022	-0.041	-0.019	0.005	0.005	-0.026	-0.023	0.004	-0.065	-0.036	0.017	-0.018	0.127	0.033	0.092
NMRAL1 (UniProt Q9HBL8)	0.115	0.028	0.001	0.14	0.061	0.122	0.84 (active)	0.018	-0.14	-0.154	0.678	-0.084	0.135	-0.268	-0.099	0.184	0.257	0.003	-0.003	0.83
MRPL34 (UniProt Q9BQ48)	-0.09	0	0.117	0.119	0.086	0.138	0.101	0.169	0.055	0.035	-0.074	0.081	0.072	0.029	-0.089	-0.045	-0.105	-0.164	0.028	-0.102
ORC5 (UniProt O43913)	-0.081	0.149	-0.195	0.093	-0.097	-0.182	0.094	-0.009	0.033	-0.05	0.016	0.104	0.028	-0.013	0.125	0.07	0.088	0.018	0.062	0.012
MTHFD1 (UniProt P11586)	0.004	0.018	-0.055	-0.009	0.003	-0.046	-0.032	0.058	0.04	-0.036	0.048	-0.07	0.04	-0.036	-0.001	0.017	0.055	-0.015	0.014	-0.002
NARS2 (UniProt Q96I59)	-0.004	0.03	-0.039	-0.127	-0.056	0.001	-0.021	-0.006	0.008	-0.008	-0.213	-0.196	0.027	-0.072	-0.046	0.007	-0.039	0.09	-0.031	-0.037
